Results filed as inconclusive are left out. Entries that show only a call come without a potency. A number with no mark means an inactive call. Active and inactive are the calls of the source. Unless noted, calls follow the shape of the dose curve; as a rule, active = well fitted curve in the direction sought with a large enough effect in the repeat runs; inconclusive = weak or mixed curves; inactive = no such curve, though single readings can be large; an effect the other way counts as inactive or inconclusive.
Columns and labels:
[1] = A CellTox Green Cytotoxicity Assay to monitor cytotoxicity in HEK293 cells - 16 hour (AID 1224888); also: nearly all actives have a fitted effect of over 35% in size
In short: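 Seeding of HEK293 cells together with cytotoxicity dye preceded a 5 h incubation at 37 C/5% CO2. Test compounds in DMSO were then added and fluorescence monitored across 40 h.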

[2] = qHTS RealTime-Glo MT Cell Viability Assay in HepG2 cells - 0 hour (AID 1224889); also: nearly all actives have a fitted effect of over 50% in size
In short: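 Real-time, nonlytic viability: 600 HepG2 cells/well mixed with NanoLuc enzyme plus prosubstrate; 5 h settle, compound (DMSO) added by pintool; luminescence monitored over 40 h at 37 C.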

[3] = A CellTox Green Cytotoxicity Assay to monitor cytotoxicity in HepG2 cells - 8 hour (AID 1224890); also: nearly all actives have a fitted effect of over 45% in size
In short: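 Nonlytic assay: viable cells exclude the dye, so fluorescence scales with cell death. HepG2 at 600 cells/well, compounds added after 5 h, signal read across 40 h.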

[4] = qHTS assay to identify small molecule antagonists of the androgen receptor (AR) signaling pathway using the MDA cell line in the presence of 0.5 nM R1881 - cell viability counter screen (AID 1259242); also: nearly all actives have a fitted effect of over 45% in size
In short: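 R1881 at 0.5 nM final stimulated MDA-kb2 cells during 16 hr compound treatment at 37C. Cytotoxicity read: CellTiter-Fluor fluorescence after 30 min.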

[5] = biological target: Estrogen receptor (Homo sapiens) (UniProt P03372); assay: qHTS assay to identify small molecule antagonists of the estrogen receptor alpha (ER-alpha) signaling pathway using the BG1 cell line in the presence of 0.1 nM 17-beta-estradiol (AID 1259244); also: nearly all actives have a fitted effect of over 50% in size
In short: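 VM7Luc4E2; 4xERE-luciferase; 0.1 nM E2 final; 22 h co-incubation, 37C; ONE-Glo luminescence after 30 min at room temperature.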

[6] = qHTS assay to identify small molecule HDAC inhibitors (AID 1259364);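 also: wild-type HCT-116 cells with endogenous class I/II HDAC activity; top concentration of the series differs between compounds; nearly all actives have a fitted effect of over 45% in size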
In short: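 Relative class I and II HDAC activity is taken from the luminogenic signal in HCT-116 cells, with compound exposure 2 hr and reagent development 30 min at room temperature.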

[7] = qHTS assay to identify small molecule antagonists of the estrogen receptor alpha (ER-alpha) signaling pathway using the BG1 cell line in the presence of 0.1 nM 17-beta-estradiol - cell viability counter screen (AID 1259241); also: nearly all actives have a fitted effect of over 40% in size
In short: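 VM7Luc4E2 cells (endogenous full-length ER-alpha, 4xERE-luciferase), cultured 5 days in charcoal-stripped serum, exposed to compounds with 0.1 nM 17beta-estradiol (final) for 22 hr at 37C. Viability read in same wells as live-cell protease fluorescence after 30 min.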

[8] = qHTS assay to identify small molecule phospholipidosis (PLD) inducers (AID 1259344; active = well fitted curve in the direction sought with a large enough effect; an effect the other way counts as inactive or inconclusive)
In short: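 HepG2 cells on collagen I, attached 4 h at 37 C, were co-treated with compound and LipidTOX Red dye for 24 h at 37 C, then fixed with paraformaldehyde plus Hoechst 33342 and imaged by high-content microscopy for phospholipid accumulation.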

[9] = biological target: Androgen receptor (Homo sapiens) (UniProt P10275); assay: qHTS assay to identify small molecule antagonists of the androgen receptor (AR) signaling pathway using the MDA cell line in the presence of 0.5 nM R1881 (AID 1259243); also: nearly all actives have a fitted effect of over 50% in size; also: potency is read from the fitted curve at half-maximal effect
In short: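 We exposed MDA-kb2 cells to compounds under 0.5 nM R1881 stimulation for 16 hr at 37C and quantified MMTV-driven luciferase by luminescence.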

Chain of Estrogen receptor (Homo sapiens) (P03372 whole entry, looked up): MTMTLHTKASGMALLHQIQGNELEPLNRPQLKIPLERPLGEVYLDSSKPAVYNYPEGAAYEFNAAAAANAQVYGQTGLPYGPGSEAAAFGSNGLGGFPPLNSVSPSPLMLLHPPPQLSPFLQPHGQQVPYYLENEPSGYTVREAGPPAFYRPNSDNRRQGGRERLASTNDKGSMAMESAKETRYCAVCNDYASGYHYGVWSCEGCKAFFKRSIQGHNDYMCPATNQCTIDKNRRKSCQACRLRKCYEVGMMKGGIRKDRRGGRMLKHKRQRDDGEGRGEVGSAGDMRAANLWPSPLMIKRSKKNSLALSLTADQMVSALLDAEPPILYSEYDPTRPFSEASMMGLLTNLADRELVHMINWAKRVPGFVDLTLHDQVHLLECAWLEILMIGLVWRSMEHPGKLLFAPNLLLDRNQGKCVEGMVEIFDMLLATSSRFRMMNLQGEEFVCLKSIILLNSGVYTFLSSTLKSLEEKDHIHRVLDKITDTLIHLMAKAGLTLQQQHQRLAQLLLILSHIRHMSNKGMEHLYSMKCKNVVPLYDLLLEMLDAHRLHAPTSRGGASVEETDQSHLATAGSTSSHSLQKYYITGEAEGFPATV
Chain of Androgen receptor (Homo sapiens) (P10275 whole entry, looked up): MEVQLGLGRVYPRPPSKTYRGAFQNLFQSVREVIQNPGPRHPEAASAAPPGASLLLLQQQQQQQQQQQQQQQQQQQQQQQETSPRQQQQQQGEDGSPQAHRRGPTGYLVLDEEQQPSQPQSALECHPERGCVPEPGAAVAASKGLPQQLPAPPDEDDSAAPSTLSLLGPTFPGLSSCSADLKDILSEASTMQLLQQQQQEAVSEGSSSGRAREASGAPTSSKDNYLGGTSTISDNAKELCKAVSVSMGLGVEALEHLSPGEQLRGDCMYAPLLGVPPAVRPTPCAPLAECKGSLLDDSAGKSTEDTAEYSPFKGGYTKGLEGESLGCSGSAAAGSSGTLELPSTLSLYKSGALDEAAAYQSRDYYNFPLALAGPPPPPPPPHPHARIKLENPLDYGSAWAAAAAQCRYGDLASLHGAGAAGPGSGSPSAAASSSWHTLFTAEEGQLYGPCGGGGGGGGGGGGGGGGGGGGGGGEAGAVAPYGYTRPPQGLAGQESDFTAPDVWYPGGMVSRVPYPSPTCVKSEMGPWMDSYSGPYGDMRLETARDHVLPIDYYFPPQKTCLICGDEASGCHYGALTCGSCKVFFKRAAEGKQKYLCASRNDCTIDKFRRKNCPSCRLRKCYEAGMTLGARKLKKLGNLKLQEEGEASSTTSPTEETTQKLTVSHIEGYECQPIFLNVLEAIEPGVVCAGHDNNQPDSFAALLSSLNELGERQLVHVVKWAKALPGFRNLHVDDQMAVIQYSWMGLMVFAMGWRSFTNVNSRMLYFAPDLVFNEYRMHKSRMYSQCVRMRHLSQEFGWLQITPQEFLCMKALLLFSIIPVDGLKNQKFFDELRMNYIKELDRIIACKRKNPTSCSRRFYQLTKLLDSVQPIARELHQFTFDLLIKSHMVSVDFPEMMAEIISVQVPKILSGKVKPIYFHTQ

Row | SMILES | Potency [1] | Potency [2] | Potency [3] | outcome [4] | outcome [5] | Potency [6] | outcome [7] | Potency [8] | Potency [9] | PLD induction [8]
1 | CC(C)(C)C(=O)CCc1ccc(Cl)cc1 | inactive | inactive | inactive | inactive | inactive | inactive |  |  |  | 
2 | CCN1CCN(C(=O)N[C@@H](C(=O)N[C@@H]2C(=O)N3[C@@H]2SC(C)(C)[C@H]3C(=O)O)c2ccccc2)C(=O)C1=O | inactive | inactive | inactive | inactive | inactive | inactive | inactive | inactive |  | 
3 | CCCC(C)C(O)CC (stereo not drawn) | inactive | inactive |  | inactive |  | inactive |  |  |  | 
4 | O=S(=O)(O)CC(O)CCl (stereo not drawn) | inactive | inactive | inactive | inactive | inactive | inactive | inactive |  |  | 
5 | NS(=O)(=O)c1cc2c(cc1C(F)(F)F)NCNS2(=O)=O | inactive | inactive | inactive | inactive | inactive | inactive |  | inactive |  | 
6 | CCOC(=O)COc1ccc2c(C)c(CCN(CC)CC)c(=O)oc2c1Cl | inactive | inactive | inactive | inactive | inactive | inactive | inactive | inactive |  | 
7 | CC(C)(O)c1ccc(C(C)(C)O)cc1 | inactive | inactive | inactive | inactive | inactive | inactive | inactive |  |  | 
8 | CCC(C)c1nccnc1OC (stereo not drawn) | inactive | inactive | inactive | inactive | inactive | inactive |  |  |  | 
9 | CC/C=C/CCCCCCCCCCOC(C)=O | inactive | inactive | inactive | inactive | inactive | inactive | inactive |  |  | 
10 | CCN(CC)CC | inactive | inactive | inactive | inactive | inactive | inactive | inactive |  |  | 
11 | CC(C)C(C)C | inactive | inactive | inactive | inactive |  | inactive | inactive |  |  | 
12 | CCCCCCCCCCCC(C)=O | inactive | inactive |  | inactive | inactive | inactive | inactive |  |  | 
13 | CCN(CC)CC(=O)Oc1ccc(NC(C)=O)cc1 | inactive | inactive |  | inactive |  | inactive | inactive |  | inactive | 
14 | CC(=O)Nc1ccc(S(=O)(=O)Nc2cc(C)on2)cc1 | inactive | inactive | inactive | inactive | inactive | inactive | inactive |  |  | 3.97% [at 7.66 µM]
15 | O=C(O)CCC(=O)Nc1ccc(S(=O)(=O)Nc2nccs2)cc1 | inactive | inactive |  | inactive |  | inactive | inactive | inactive |  | 
16 | O=C(O)COc1ccc2ccccc2c1 | inactive | inactive |  | inactive | inactive | inactive | inactive |  |  | 
17 | Cc1ccc(Br)cc1 | inactive | inactive | inactive | inactive | inactive | inactive | inactive |  |  | 
18 | O=C(OOC(=O)c1ccccc1)c1ccccc1 | inactive | inactive | inactive | inactive | inactive | inactive | inactive | inactive |  | 
19 | O=C(O)Cc1ccccc1Oc1ccc(Cl)cc1Cl | inactive | inactive | inactive | inactive | inactive | inactive | inactive | inactive |  | 
20 | CC(O)CCCCn1c(=O)c2c(ncn2C)n(C)c1=O (stereo not drawn) | inactive | inactive | inactive | inactive | inactive | inactive | inactive | inactive |  | 
21 | CSC(=O)c1cccc2nnsc12 | inactive | inactive |  | inactive | inactive | inactive |  |  | 15.4 µM (active) | 
22 | Cc1cc2c(cc1CC(=O)c1sccc1S(=O)(=O)Nc1onc(C)c1Cl)OCO2 | inactive |  |  | inactive | inactive | inactive | inactive |  |  | 
23 | O=Cc1ccc(C(=O)O)cc1 | inactive | inactive | inactive | inactive | inactive | inactive | inactive |  |  | 
24 | CCCCCCC(=O)c1ccccc1 | inactive | inactive | inactive | inactive |  | inactive | inactive |  |  | 
25 | CCCC(=O)CC | inactive | inactive | inactive | inactive | inactive | inactive |  |  |  | 
26 | Cc1cc(N)no1 | inactive | inactive |  | inactive |  | inactive | inactive |  |  | 
27 | CC/C=C\CCCCCCCCCCOC(C)=O | inactive |  | inactive | inactive | inactive |  | inactive |  |  | 
28 | N=C(N)N | inactive | inactive | inactive | inactive |  | inactive | inactive | inactive |  | 
